High-throughput results (PubChem BioAssay)
KB-3-1 tox – KB-3-1 parental cell cytotoxicity. KB-3-1 viability, CellTiter-Glo ATP luminescence, 72 h. Potency, µM (titrated, usually from 46.1 µM), hits mostly cytotoxic. actives 1.4% (n = 400,000). AID 1347075; further: nearly all actives have a fitted effect of over 60% in size
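72 h, 37 °C compound treatment of KB-3-1 parental cells; CellTiter-Glo added, 10 min, luminescence read. Data corrected against DMSO-only plates and normalized before curve fitting.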
HT1080 IDH1KD tx – HT-1080 IDH1 knockdown cell toxicity (counter line); actives 2% (n = 360,000); Potency, µM (doses to about 46.1 µM), most hits filed as cytotoxic; AID 686971; HT-1080 IDH1 knockdown viability, ATP luminescence, 48 h
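Knockdown cells (IDH1KD HT-1080) received compounds 2 h after plating at 750 cells/well and were kept 48 h at 37 °C in 5% FBS RPMI. A CellTiter-Glo luminescence read gave % activity for curve fitting.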
KB-V1 MDR tox – kills drug-selected multidrug resistant KB-V1 cells; KB-V1 MDR cells viability, CellTiter-Glo, 72 h; Potency, µM (titrated, usually from 46.1 µM), hits mostly cytotoxic; actives 3.4% (n = 400,000); AID 1347076; further: nearly all actives have a fitted effect of over 60% in size
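KB-V1 MDR subline cells in DMEM (phenol-red free, 10% FBS) exposed to compounds in qHTS concentration series for 72 h at 37 degrees C. Viability read by CellTiter-Glo luminescence; concentration-effect curves fitted after normalization and correction.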
TDP1 cell noCPT – qHTS for Inhibitors of human tyrosyl-DNA phosphodiesterase 1 (TDP1): qHTS in cells in absence of CPT | DT40 Tdp1-/- hTDP1 cells, no CPT, ATP luminescence, 48 h | Potency, µM (titrated, usually from 46.2 µM), usual class: inhibitors | actives 15% (n = 420,000); further: nearly all actives have a fitted effect of over 55% in size
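Growth of hTDP1-complemented DT40 Tdp1-knockout cells is measured by ATP luminescence after at least 48 hr compound exposure at 37 °C, with DMSO substituting for the 20 nM CPT used in the parallel screen.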
TDP1 cell CPT – DT40-hTDP1 cell growth loss with CPT; chicken DT40 Tdp1-/-;hTDP1 cells + 20 nM CPT, ATP luminescence, 48 h; Potency, µM (titrated, usually from 46.2 µM), usual class: inhibitors; AID 686979; actives 12% (n = 420,000); further: nearly all actives have a fitted effect of over 55% in size
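Chicken DT40 Tdp1-/- cells complemented with human TDP1, 400 cells/well, exposed to compounds plus 20 nM camptothecin for at least 48 h at 37 C; viability read as ATP content by CellTiter-Glo luminescence.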
HT1080NT lethal – kills 2HG-producing HT-1080-NT fibrosarcoma cells. Potency, µM (doses to about 46.1 µM), hits mostly cytotoxic. HT-1080-NT fibrosarcoma viability, CellTiter-Glo ATP luminescence, 48 h. actives 1.6% (n = 360,000). AID 686970;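 further: NT is the 2HG producing partner of a matched IDH1 knockdown line; nearly all actives have a fitted effect of over 55% in size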
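A 48-hour cytotoxicity screen used HT-1080-NT cells plated 2 hours before compound delivery. ATP-based CellTiter-Glo luminescence measured viability, normalized to DMSO and no-cell controls.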
Hits are given with their value; n = inactive; u = inconclusive; x = no result given. Only some compounds are listed: those with a hit (about 19% of all), similar ones and a draw of the others. The call rests on the fitted dose curve; in most records, active means well fitted curve in the direction sought with a large enough effect; inconclusive means small, poorly fitted or top-dose-only effect, or another doubt; inactive means no such curve, though single readings can be large; an effect the other way counts as inactive or inconclusive.

SMILES | KB-3-1 tox | HT1080 IDH1KD tx | KB-V1 MDR tox | TDP1 cell noCPT | TDP1 cell CPT | HT1080NT lethal
CCCCn1c(=N)n(CC(=O)c2ccco2)c2ccccc21 | n | n | n | u | u | u
COc1ccc(CSC2=CS(=O)(=O)c3ccccc3N2)cc1 | n | n | 23.1µM | u | n | n
CCCc1ccc(C(C)NC(=S)NCc2ccc(F)cc2)cc1 (stereo not drawn) | u | u | n | u | u | u
CCOC(=O)C1CCN(S(=O)(=O)c2ccc3c4c2CC(=O)N4CC(C)S3)CC1 (stereo not drawn) | n | n | n | u | 21µM | n
O=C(CSc1nc2ccccc2c(=O)[nH]1)N1CCN(c2ccccc2F)CC1 | n | n | u | 18µM | u | n
COc1ccc(NS(=O)(=O)c2cccc(C(=O)N3CCN(C/C=C/c4ccccc4)CC3)c2)cc1 | n | n | u | 16µM | 23µM | n
CNC(=O)c1ccc(Nc2nnc(-c3ccc(C)c(S(=O)(=O)N4CCOCC4)c3)c3ccccc23)cc1 | n | x | n | 7.3µM | 21µM | x
Cc1ccc([N+](=O)[O-])cc1S(=O)(=O)N(C(=O)c1ccncc1)c1ccc2oc3c(c2c1)CCCC3 | n | u | n | n | n | n
CN(C)c1nc(OCCNC(=O)COc2ccc(Cl)cc2Cl)nc(N2CCOCC2)n1 | n | n | u | 13µM | 14.6µM | n
O=C(CC1C(=O)NCCN1Cc1ccc(-c2ccccc2)cc1)NCc1ccccc1 (stereo not drawn) | n | n | n | u | u | n
CCCCS(=O)(=O)N1CCCC(C(=O)NCC2CCCO2)C1 (stereo not drawn) | n | n | n | n | n | n
O=C1C=C(N2CCN(c3ccccn3)CC2)C(=O)c2c(O)ccc(O)c21 | u | n | 15µM | 4.1µM | 1.5µM | n
O=[N+]([O-])c1ccc(N2CCN(C(=S)c3cccc([N+](=O)[O-])c3)CC2)cc1 | n | n | n | 20.6µM | 14.6µM | n
CCOC(=O)c1ccc(NC(=O)CC(C)n2nc(C)cc2C)cc1 (stereo not drawn) | n | x | n | u | u | x
CC(NC(=O)Cc1ccc(-c2ccccc2)cc1)c1ccccc1 (stereo not drawn) | u | n | u | u | 26µM | n
COc1cc(-c2nn3c(-c4cc(-c5ccccc5)n[nH]4)nnc3s2)cc(OC)c1OC | u | x | u | 8.91µM | 15.8µM | x
CCN(CC)c1ccc(S(=O)(=O)N2CCOCC2)cc1NC(=O)Cn1nc(C)c([N+](=O)[O-])c1C | n | n | n | u | u | n
C[C@H](CO)N1C[C@H](C)[C@@H](CN(C)S(=O)(=O)c2cccs2)Oc2ccc(NS(=O)(=O)c3ccccc3)cc2CC1=O | n | n | n | u | u | n
CCc1c(C)nc2ncnn2c1N1CCCC(C(=O)NCc2cccs2)C1 (stereo not drawn) | u | n | 16.4µM | 13µM | u | n
O=C(CCn1c(=O)[nH]c2ccccc2c1=O)N1CCN(c2ccc(Cl)cc2)CC1 | n | n | n | n | u | n
O=C1CCCN1CCCNCC(=O)N1c2ccccc2Sc2ccccc21 | n | n | n | n | n | n
Cc1ccccc1NC(=S)N(Cc1cccs1)C1CCCCC1 | n | n | n | 9.2µM | n | n
O=C(Cn1cccc1C(=O)c1ccccc1)NCc1ccccn1 | n | n | n | n | n | n
Cc1ccc(-n2nnnc2CNC(=O)C(C)(C)C)cc1C | x | x | x | n | n | x
NC1C(O)OC(CO)[C@@H](O)[C@@H]1O[C@H]1O[C@@H](C(=O)O)C(O)C(O)C1O (stereo partly drawn) | x | x | x | n | n | x
CCOC(=O)N/N=C/c1c(C)nn(-c2ccccc2Cl)c1Cl | n | n | n | u | u | n
CCN(C(=O)CSc1nnc(-c2ccccc2OC)n1N)c1c(N)n(Cc2ccccc2)c(=O)[nH]c1=O | u | n | u | n | n | n
CCOC(=O)c1cc(CC)sc1NC(=O)COC(=O)C1CCC1 | n | n | n | n | n | n
